Most compounds without a hit are left out; they make up all but 19% or so of the library.
DT40 TDP1 no CPT – qHTS for Inhibitors of human tyrosyl-DNA phosphodiesterase 1 (TDP1): qHTS in cells in absence of CPT; DT40 Tdp1-/- hTDP1 cells, no CPT, ATP luminescence, 48 h; 420,000 compounds, 15% hits; Potency, µM (highest dose often 46.2 µM), most hits filed as inhibitors; AID 686978, 2013; note: nearly all actives have a fitted effect of over 55% in size
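Camptothecin absent (DMSO only). Human TDP1-complemented DT40 knockout cells, 400 cells/well, 37 °C for minimum 48 hr; ATP measured via CellTiter-Glo, 30 min dark incubation, luminescence.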
DT40 TDP1 CPT – DT40-hTDP1 cell growth loss with CPT; chicken DT40 Tdp1-/-;hTDP1 cells + 20 nM CPT, ATP luminescence, 48 h; 420,000 compounds, 12% hits; Potency, µM (top dose mostly 46.2 µM), actives largely listed as inhibitors; note: nearly all actives have a fitted effect of over 55% in size
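Chicken DT40 Tdp1-/- cells stably complemented with human TDP1 were seeded at 400 cells/well in medium containing 20 nM camptothecin, exposed to pin-transferred compounds, and grown at 37 °C for at least 48 hr. Viability was read as ATP luminescence.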
S-ASM inh – human S-ASM enzyme inhibition | placental ASM, HMU-PC fluorogenic substrate, 60 min | Potency, µM (series often up to 57.5 µM), most hits filed as inhibitors | 340,000 compounds, 0.006% hits | AID 504937
Target sequence (P17405 47-631 limits assumed): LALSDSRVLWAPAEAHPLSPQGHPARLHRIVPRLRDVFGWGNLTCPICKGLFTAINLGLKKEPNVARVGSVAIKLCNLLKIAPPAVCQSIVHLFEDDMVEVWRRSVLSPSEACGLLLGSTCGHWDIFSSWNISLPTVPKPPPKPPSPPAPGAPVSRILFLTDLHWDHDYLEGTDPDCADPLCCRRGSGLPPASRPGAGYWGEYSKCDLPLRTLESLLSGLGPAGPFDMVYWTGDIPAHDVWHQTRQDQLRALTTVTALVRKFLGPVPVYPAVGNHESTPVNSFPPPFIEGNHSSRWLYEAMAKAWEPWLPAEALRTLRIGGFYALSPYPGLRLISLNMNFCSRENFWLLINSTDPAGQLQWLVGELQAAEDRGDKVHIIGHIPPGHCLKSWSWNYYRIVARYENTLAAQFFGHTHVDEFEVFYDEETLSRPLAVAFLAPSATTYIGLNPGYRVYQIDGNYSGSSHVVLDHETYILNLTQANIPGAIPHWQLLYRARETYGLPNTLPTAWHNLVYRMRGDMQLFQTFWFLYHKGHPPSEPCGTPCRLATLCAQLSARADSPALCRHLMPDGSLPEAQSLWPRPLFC
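Fluorescence read-out (Ex 386 nm, Em 447 nm) after stopping the reaction at pH 10. Enzyme: ASM from human placenta; substrate HMU-PC0, 9 uM final; 60 min, 37 °C. Compound preincubation 10 min, ambient temperature.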
TGFb SMAD3 inh – TGF-b pathway inhibition. HepG2 CAGA-GFP TGF-b/SMAD3 reporter, GFP fluorescence, 18 h; TGF-beta stimulated, 500 pg/mL final. Potency, µM (series often up to 46.1 µM), usual class: inhibitors. 410,000 compounds, 1.2% hits; note: nearly all actives have a fitted effect of over 65% in size
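HEPG2 CAGA-GFP, 1000 cells/well; 2 h settle, 37 C; cpd via pin tool; TGF-b 500 pg/mL final; 18 h, 37 C; GFP imaging ex488/em500-530; %Activity normalised to -TGF-b and +DMSO controls; CRC fit, curve class.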
HepG2 viability – HepG2 cytotoxicity, counter-screen for TGF-b inhibitors; Potency, µM (series often up to 46.1 µM), hits mostly cytotoxic; 410,000 compounds, 0.76% hits; HepG2 CAGA-GFP viability, ATP luminescence, 18 h
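CellTiter-Glo luminescence gave cytotoxicity after 18 hours at 37 degrees C. The cells were HepG2 CAGA-GFP in 1% FBS DMEM, stimulated with 500 pg/mL TGF-beta after compound addition. %Activity was normalised to no-cell wells (complete cell-killing) and DMSO (no toxicity), and curves were fitted and classified.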
IL-1B inflam inh – blocks inflammasome-driven IL-1 beta release; AID 743279; activity change, % at 57.5 µM; 360,000 compounds, 4.7% hits; THP-1 LPS/ATP IL-1B secretion, AlphaLISA, 16 h; hits give low values; in the data active = activity change below about -50%; inconclusive = mostly about -30% to -49%
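THP-1 cells pretreated 1 hr with compounds (up to 57.5 uM final), then stimulated with LPS (250 ng/mL final) plus ATP (1.25 mM final); secreted IL-1B measured by AlphaLISA after 16 hr, decreased signal indicating inhibition.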
A number is an active result. Unless noted, calls come from the whole dose curve; as a rule, active = well fitted curve in the direction sought with a large enough effect; inconclusive = small, poorly fitted or top-dose-only effect, or another doubt; inactive = no such curve, though single readings can be large; an effect the other way counts as inactive or inconclusive.

For COc1cccc2c1CCC1=CC(=O)CCC12C (stereo not given) the results were DT40 TDP1 no CPT inactive, DT40 TDP1 CPT inconclusive, S-ASM inh inactive, TGFb SMAD3 inh inactive, HepG2 viability inactive and IL-1B inflam inh inactive.
Cc1ccc(NC(=S)N/N=C/c2cccn2Cc2ccccc2F)cc1 was read as DT40 TDP1 no CPT 3.66µM, DT40 TDP1 CPT 4.61µM, S-ASM inh inactive, TGFb SMAD3 inh inactive, HepG2 viability inactive and IL-1B inflam inh inactive.
`Cc1ccc(S(=O)(=O)N2CCC(c3nc(-c4cccs4)nc4ccccc34)CC2)cc1` gave DT40 TDP1 no CPT inconclusive, DT40 TDP1 CPT inconclusive, TGFb SMAD3 inh inactive and HepG2 viability inactive.
For CCCCc1ccc(NC(=O)CSc2nc3ccccc3nc2N2CCOCC2)cc1 the results were DT40 TDP1 no CPT 25.9µM, DT40 TDP1 CPT inconclusive, TGFb SMAD3 inh inactive and HepG2 viability inactive.
Screening Cc1ccc(C(=O)NCCNS(=O)(=O)c2ccccc2)cn1 returned DT40 TDP1 no CPT inactive, DT40 TDP1 CPT inactive, S-ASM inh inactive, TGFb SMAD3 inh inactive, HepG2 viability inactive and IL-1B inflam inh inactive.
Screening CC(C)(C)C(=O)[C@@H]1[C@@H]2C(=O)N(c3ccc4c(c3)OCCO4)C(=O)[C@@H]2C2c3ccccc3C=CN21 (stereo not given in full) returned DT40 TDP1 no CPT 23µM, DT40 TDP1 CPT inconclusive, S-ASM inh inactive, TGFb SMAD3 inh inactive, HepG2 viability inactive and IL-1B inflam inh inactive.
For O=C(NCc1cccnc1)C1CC2c3ccccc3C1c1ccccc12 (stereo not given) the results were DT40 TDP1 no CPT inactive, DT40 TDP1 CPT inactive, S-ASM inh inactive, TGFb SMAD3 inh inactive, HepG2 viability inactive and IL-1B inflam inh inactive.
For Cc1ccc2c(CC(=O)Nc3ccc(S(=O)(=O)N4CCC(C)CC4)cc3)coc2c1 the results were DT40 TDP1 no CPT inconclusive, DT40 TDP1 CPT inconclusive, TGFb SMAD3 inh inconclusive and HepG2 viability inactive.
Screening O=C(c1cnc(N2CCOCC2)c2ccccc12)N1CCN(c2ccccc2F)CC1 returned DT40 TDP1 no CPT inconclusive, DT40 TDP1 CPT inconclusive, TGFb SMAD3 inh inconclusive and HepG2 viability inactive.
COc1ccc(OC)c(NC(=O)Cn2c(=O)cc(-c3ccccc3)c3c(C)nn(C)c32)c1 was read as DT40 TDP1 no CPT 21µM, DT40 TDP1 CPT inconclusive, TGFb SMAD3 inh inactive and HepG2 viability inactive.
CCC(C)C(NC(=O)C1CCC(C)CC1)C(=O)NCCCN1CCCCC1CC (stereo not given) was read as DT40 TDP1 no CPT inactive, DT40 TDP1 CPT inactive, S-ASM inh inactive, TGFb SMAD3 inh inactive, HepG2 viability inactive and IL-1B inflam inh -63.5.
Cc1ccccc1OCCn1cc(C=O)c2ccccc21 was read as DT40 TDP1 no CPT inactive, DT40 TDP1 CPT inconclusive, S-ASM inh inactive, TGFb SMAD3 inh inconclusive, HepG2 viability inactive and IL-1B inflam inh -53.
Cc1ccc(C(=O)Nc2cccc(NC(=O)c3cccs3)c2)c(C)c1 was read as DT40 TDP1 no CPT 16µM, DT40 TDP1 CPT inactive, S-ASM inh inactive, TGFb SMAD3 inh inactive, HepG2 viability inactive and IL-1B inflam inh inactive.
Cc1cc(C)cc(N(CC(=O)NCc2ccc(F)cc2)C(=O)CCC(=O)Nc2ccccn2)c1 was read as DT40 TDP1 no CPT inconclusive, DT40 TDP1 CPT inactive, S-ASM inh inactive, TGFb SMAD3 inh inactive, HepG2 viability inactive and IL-1B inflam inh inactive.
Screening Cc1oc2ncn(CC(C)C)c(=O)c2c1C(=O)NCCCN(C)Cc1ccccc1 returned DT40 TDP1 no CPT inactive, DT40 TDP1 CPT inactive, TGFb SMAD3 inh inactive and HepG2 viability inactive.
O=C1C2C3c4ccccc4C(c4ccccc43)[C@@H]2c2nc3ccccc3n21 (stereo not given in full) was read as DT40 TDP1 no CPT 10.3µM, DT40 TDP1 CPT 11.6µM, S-ASM inh inactive, TGFb SMAD3 inh inactive, HepG2 viability inactive and IL-1B inflam inh inactive.
For CCOC(=S)SCc1cn2cccc(C)c2n1 the results were DT40 TDP1 no CPT inactive, DT40 TDP1 CPT inactive, S-ASM inh inactive, TGFb SMAD3 inh inactive, HepG2 viability inactive and IL-1B inflam inh inactive.
`Cc1onc(-c2ccccc2)c1C(=O)N1CCN(c2ncccn2)CC1` gave DT40 TDP1 no CPT inactive, DT40 TDP1 CPT inactive, S-ASM inh inactive, TGFb SMAD3 inh inactive, HepG2 viability inactive and IL-1B inflam inh inactive.
